Compounds without any hit were thinned out: in the full panel of roughly 79,000, 15% have a hit. Active and inactive are the calls of the source. Rule as the data show it: active = growth inhibition above about 70%; inactive = the rest.
Key:
[1] = NCI Yeast Anticancer Drug Screen. Data for the wt1 strain (AID 149);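 also: 0% = growth of vehicle-treated wt1 cultures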; conditions: S. cerevisiae wt1 strain (SPY 50644) growth inhibition, active compounds read high
Method in brief: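 The wt1 strain was treated with compounds, and growth was compared with vehicle-treated cultures to give inhibition.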

[2] = NCI Yeast Anticancer Drug Screen. Data for the rad50EPP+ strain (AID 151);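 also: 0% = growth of vehicle-treated control cultures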; conditions: S. cerevisiae rad50 mutant strain, active compounds read high
Method in brief: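 Yeast strain carrying rad50 alteration (rad50EPP+) exposed to compounds; growth inhibition measured relative to vehicle-treated controls.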

[3] = NCI Yeast Anticancer Drug Screen. Data for the mgt1 strain (AID 153); conditions: S. cerevisiae mgt1 mutant growth inhibition, active compounds read high
Method in brief: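 Yeast mgt1 strain (DNA repair/cell-cycle alteration panel) exposed to compounds; growth inhibition measured relative to vehicle-treated controls.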

[4] = NCI Yeast Anticancer Drug Screen. Data for the rad50 strain (AID 155);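 also: 0% = growth of vehicle-only cultures of the same strain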; conditions: S. cerevisiae rad50 strain growth inhibition, active compounds read high
Method in brief: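 Cells are treated with compound, grown, and their growth is then scored against vehicle-only cultures of the same repair-deficient yeast strain.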

[5] = NCI Yeast Anticancer Drug Screen. Data for the mec2-1 strain (AID 157); conditions: S. cerevisiae mec2-1 strain, active compounds read high
Method in brief: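 mec2-1 yeast strain, carrying an alteration in DNA damage repair or cell cycle control, was exposed to compounds; growth inhibition was measured relative to vehicle-treated controls.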

[6] = NCI Yeast Anticancer Drug Screen. Data for the rad14 strain (AID 159);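 also: 0% = growth of vehicle-treated control cultures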; conditions: S. cerevisiae rad14 strain growth inhibition, active compounds read high
Method in brief: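 Readout: yeast growth inhibition, referenced to vehicle-only cultures. Strain bears a defined alteration in DNA damage repair.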

[7] = NCI Yeast Anticancer Drug Screen. Data for the sgs1 mgt1 strain (AID 161);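 also: 0% = growth of cultures given vehicle only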; conditions: S. cerevisiae sgs1 mgt1 strain, active compounds read high
Method in brief: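 This yeast growth screen uses a strain with defined DNA-repair lesions; compound-treated growth is compared with vehicle-treated growth.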

[8] = NCI Yeast Anticancer Drug Screen. Data for the CLN2oe strain (AID 163);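 also: 0% = growth of vehicle-only control cultures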; conditions: S. cerevisiae CLN2oe strain, active compounds read high
Method in brief: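 Yeast cells carrying a defined cell-cycle control alteration were exposed to test compounds. Growth inhibition was scored against vehicle-treated control cultures.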

[9] = NCI Yeast Anticancer Drug Screen. Data for the cln2 rad14 strain (AID 165);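 also: 0% = growth equal to vehicle treated cultures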; conditions: S. cerevisiae cln2 rad14 strain, active compounds read high
Method in brief: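 Yeast carrying cln2 and rad14 alterations (cell cycle control and DNA damage repair) were exposed to compounds. Growth inhibition was measured against vehicle-treated controls.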

[10] = NCI Yeast Anticancer Drug Screen. Data for the bub3 strain (AID 167); conditions: S. cerevisiae bub3 mutant strain, active compounds read high
Method in brief: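 Part of a panel of yeast mutants defective in DNA damage repair or cell cycle regulation. Each strain is grown with compound, and inhibition is calculated relative to solvent-treated cultures.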

[11] = NCI Yeast Anticancer Drug Screen. Data for the wt2 strain (AID 169);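 also: 0% = growth of vehicle-treated yeast cultures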; conditions: S. cerevisiae wt2 strain growth inhibition, active compounds read high
Method in brief: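 Yeast cells were exposed to test compounds, and growth inhibition was measured relative to vehicle-treated controls.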

[12] = NCI Yeast Anticancer Drug Screen. Data for the mlh1 strain (AID 171);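 also: 0% = growth of vehicle-treated control cultures of the same strain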; conditions: S. cerevisiae mlh1 strain growth inhibition, active compounds read high
Method in brief: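 Yeast carrying a defined genetic alteration in DNA damage repair or cell cycle control were exposed to test compounds. Growth inhibition was measured relative to vehicle-treated controls.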

[13] = NCI Yeast Anticancer Drug Screen. Data for the sgs1 strain (AID 173);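 also: 0% = growth of vehicle-only control cultures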; conditions: S. cerevisiae sgs1 mutant, active compounds read high
Method in brief: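 Yeast mutant strains carrying defined defects in DNA damage repair or cell cycle control were exposed to test compounds. Growth inhibition was scored against vehicle-treated controls.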

[14] = NCI Yeast Anticancer Drug Screen. Data for the rad18 strain (AID 177); conditions: S. cerevisiae rad18 mutant growth inhibition, active compounds read high
Method in brief: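 Yeast carrying a defined DNA damage repair alteration were exposed to compounds. Growth inhibition was expressed relative to vehicle-treated controls.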

[15] = NCI Yeast Anticancer Drug Screen. Data for the mlh1 rad18 strain (AID 175); conditions: S. cerevisiae mlh1 rad18 strain growth inhibition, active compounds read high
Method in brief: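 Growth inhibition of the yeast strain was measured after compound exposure and expressed relative to vehicle-treated controls. The strain carries defined defects in DNA damage repair.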

[16] = at 5.0 µM (retest, dose inferred, filed as 0.5)
[17] = at 50.0 µM (retest, dose inferred, filed as 5.0)

Measured: growth inhibition

O=c1c(Br)cc2c(-c3ccccc3)c3cc(Br)c(O)c(Br)c3oc-2c1Br
inactive: [1]; at 1.2 µM -1% | [1]; at 3.7 µM 11% | [1]; at 11.0 µM 9% | [1]; at 33.0 µM 0% | [1]; at 100.0 µM -4% | [2]; at 1.2 µM 1% | [2]; at 3.7 µM 23% | [2]; at 11.0 µM 38% | [2]; at 33.0 µM 57% | [2]; at 100.0 µM 39% | [3]; at 1.2 µM 0% | [3]; at 3.7 µM -2% | [3]; at 11.0 µM 9% | [3]; at 33.0 µM 28% | [3]; at 100.0 µM 23% | [4]; at 1.2 µM -54% | [4]; at 3.7 µM 24% | [4]; [16] 22% | [4]; [17] 13% | [5]; at 1.2 µM 1% | [5]; at 3.7 µM 4% | [5]; [16] 54% | [5]; at 11.0 µM -1% | [5]; at 33.0 µM -3% | [5]; [17] 28% | [5]; at 100.0 µM -1% | [6]; at 1.2 µM 2% | [6]; at 3.7 µM 17% | [6]; at 11.0 µM 31% | [6]; at 33.0 µM 22% | [6]; at 100.0 µM -4% | [7]; [16] 16% | [7]; [17] 7% | [7]; at 50.0 µM 61.3% | [8]; at 1.2 µM 3% | [8]; at 3.7 µM 5% | [8]; at 11.0 µM 9% | [8]; at 33.0 µM 23% | [8]; at 100.0 µM 15% | [9]; [16] 28% | [9]; [17] 12% | [9]; at 50.0 µM 55% | [10]; at 1.2 µM -4% | [10]; at 3.7 µM 4% | [10]; [16] 6% | [10]; [17] -6% | [10]; at 50.0 µM 54.2% | [11]; at 1.2 µM 10% | [11]; at 3.7 µM 17% | [11]; at 11.0 µM 21% | [11]; at 33.0 µM 18% | [11]; at 100.0 µM 6% | [12]; at 1.2 µM 0% | [12]; at 3.7 µM -29% | [12]; at 11.0 µM 12% | [12]; at 33.0 µM 18% | [12]; at 100.0 µM 25% | [13]; at 1.2 µM 0% | [13]; at 3.7 µM 8% | [13]; at 11.0 µM 26% | [13]; at 33.0 µM 22% | [13]; at 100.0 µM 13% | [14]; at 1.2 µM -8% | [14]; at 3.7 µM 9% | [14]; at 11.0 µM 1% | [14]; at 33.0 µM -2% | [14]; at 100.0 µM -10%
active: [4]; at 11.0 µM 89% | [4]; at 33.0 µM 87% | [4]; at 50.0 µM 80.8% | [4]; at 100.0 µM 80% | [5]; at 50.0 µM 78.4% | [10]; at 11.0 µM 76% | [10]; at 33.0 µM 92% | [10]; at 100.0 µM 79%

Cc1ccc(C(C)C)c(C(=C2C=CC(=[N+](C)C)C=C2)c2c(C(C)C)ccc(C)c2O)c1O
inactive: [1]; at 1.2 µM 1% | [1]; at 3.7 µM -2% | [2]; at 1.2 µM -1% | [2]; at 3.7 µM 1% | [2]; at 11.0 µM -1% | [2]; at 33.0 µM -3% | [2]; at 100.0 µM -8% | [3]; at 1.2 µM -2% | [3]; at 3.7 µM 0% | [4]; at 1.2 µM 4% | [4]; at 3.7 µM 16% | [5]; at 1.2 µM -1% | [5]; at 3.7 µM 16% | [5]; [16] 53% | [6]; at 1.2 µM 1% | [6]; at 3.7 µM 19% | [7]; [16] 66% | [8]; at 1.2 µM 2% | [8]; at 3.7 µM 26% | [9]; [16] 51% | [10]; at 1.2 µM 3% | [10]; at 3.7 µM 8% | [10]; [16] 35% | [11]; at 1.2 µM 1% | [11]; at 3.7 µM -1% | [12]; at 1.2 µM 0% | [12]; at 3.7 µM 8% | [15]; [16] 63% | [14]; at 1.2 µM -2% | [14]; at 3.7 µM 25%
active: [1]; at 11.0 µM 98% | [1]; at 33.0 µM 95% | [1]; at 100.0 µM 86% | [3]; at 11.0 µM 98% | [3]; at 33.0 µM 94% | [3]; at 100.0 µM 85% | [4]; [16] 84% | [4]; at 11.0 µM 97% | [4]; at 33.0 µM 93% | [4]; [17] 93% | [4]; at 50.0 µM 96.7% | [4]; at 100.0 µM 81% | [5]; at 11.0 µM 98% | [5]; at 33.0 µM 96% | [5]; [17] 96% | [5]; at 50.0 µM 97.5% | [5]; at 100.0 µM 88% | [6]; at 11.0 µM 98% | [6]; at 33.0 µM 94% | [6]; at 100.0 µM 85% | [7]; [17] 96% | [7]; at 50.0 µM 97.3% | [8]; at 11.0 µM 97% | [8]; at 33.0 µM 93% | [8]; at 100.0 µM 75% | [9]; [17] 94% | [9]; at 50.0 µM 95.2% | [10]; at 11.0 µM 97% | [10]; at 33.0 µM 93% | [10]; [17] 97% | [10]; at 50.0 µM 95.3% | [10]; at 100.0 µM 81% | [11]; at 11.0 µM 97% | [11]; at 33.0 µM 94% | [11]; at 100.0 µM 83% | [12]; at 11.0 µM 97% | [12]; at 33.0 µM 96% | [12]; at 100.0 µM 84% | [15]; [17] 94% | [15]; at 50.0 µM 96.9% | [14]; at 11.0 µM 98% | [14]; at 33.0 µM 95% | [14]; at 100.0 µM 80%

From PubChem BioAssay (NCI)
